In PubChem BioAssay (EPA / NIEHS):
Active and inactive are the calls of the source. Rule for the calls: active = hit-call score of the fitted dose curve at least 0.9, where 1 is the maximum; inactive = score below 0.9.

Columns and labels:
[1] = read-out: Urokinase-type plasminogen activator receptor (uPAR), PLAUR (gene 5329); assay: BSK_CASM3C_uPAR: BioMAP Diversity Plus: CASM3C Assay for Urokinase-type plasminogen activator receptor (uPAR) Biomarker Activity (AID 2283054); settings: primary human coronary artery smooth muscle cells; actives raise or lower the signal;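 note: cell-surface uPAR protein level quantified by ELISA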
[2] = read-out: Vascular cell adhesion molecule 1 (VCAM1), VCAM1 (gene 7412); assay: BSK_CASM3C_VCAM1: BioMAP Diversity Plus: CASM3C Assay for Vascular cell adhesion molecule 1 (VCAM1) Biomarker Activity (AID 2283055); settings: primary human coronary artery smooth muscle cells; actives raise or lower the signal;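 note: VCAM-1 protein level quantified by ELISA on the cells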
[3] = read-out: Collagen III, COL3A1 (gene 1281); assay: BSK_hDFCGF_CollagenIII: BioMAP Diversity Plus: hDFCGF Assay for Collagen III Biomarker Activity (AID 2283056); settings: primary human foreskin fibroblasts; actives raise or lower the signal
Method in brief: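 ELISA readout of Collagen III in human dermal (foreskin) fibroblasts, taken 24 h post-treatment. Gain or loss relative to DMSO vehicle fitted in both directions.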

[4] = read-out: Epidermal growth factor receptor (EGFR), EGFR (gene 1956); assay: BSK_hDFCGF_EGFR: BioMAP Diversity Plus: hDFCGF Assay for Epidermal growth factor receptor (EGFR) Biomarker Activity (AID 2283057); settings: primary human foreskin fibroblasts; actives raise or lower the signal
Method in brief: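 Measured by ELISA: EGFR levels on primary human foreskin fibroblasts 24 h after chemical treatment, analysed relative to DMSO with bidirectional fitting.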

[5] = read-out: Interleukin-8 (IL8), CXCL8 (gene 3576); assay: BSK_hDFCGF_IL8: BioMAP Diversity Plus: hDFCGF Assay for Interleukin-8 (IL8) Biomarker Activity (AID 2283058); settings: primary human foreskin fibroblasts; actives raise or lower the signal
Method in brief: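 IL-8 levels read by ELISA at 24 hours after dosing human skin fibroblast cultures. Parallel SRB staining assessed overt cytotoxicity, and gain or loss of signal was fitted against DMSO control.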

[6] = BSK_hDFCGF_Proliferation: Cell Proliferation Assessment in the BioMAP Diversity Plus: hDFCGF Assay (AID 2283059); settings: primary human foreskin fibroblasts;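 note: curves fitted for both rise and fall of signal versus DMSO baseline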
Method in brief: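 Sub-confluent human foreskin fibroblast cultures receive test chemical […]. Relative cell number is quantified by sulforhodamine B staining (0.1%, after 10% TCA fixation) at 560 nm, with bidirectional fitting referenced to DMSO.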

[7] = read-out: Macrophage colony-stimulating factor (MCSF), CSF1 (gene 1435); assay: BSK_hDFCGF_MCSF: BioMAP Diversity Plus: hDFCGF Assay for Macrophage colony-stimulating factor (MCSF) Biomarker Activity (AID 2283060); settings: primary human foreskin fibroblasts; actives raise or lower the signal
Method in brief: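 M-CSF levels read by ELISA at 24 h post-dosing in human skin fibroblasts. Parallel cultures stained with SRB assessed cytotoxicity at the same time point; response fitted in both directions against the DMSO baseline.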

[8] = BSK_hDFCGF_SRB: Viability Assessment in the BioMAP Diversity Plus: hDFCGF Assay (AID 2283061); settings: primary human foreskin fibroblasts;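 note: cells exposed to compound for 24 h before the read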
Method in brief: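 Viability was read as total protein: after 10% TCA fixation, wells were stained with 0.1% sulforhodamine B and read at 560 nm. Primary human foreskin fibroblasts were dosed for 24 h, with bidirectional fitting versus DMSO.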

[9] = read-out: TIMP metallopeptidase inhibitor 1 (TIMP1), TIMP1 (gene 7076); assay: BSK_hDFCGF_TIMP1: BioMAP Diversity Plus: hDFCGF Assay for TIMP metallopeptidase inhibitor 1 (TIMP1) Biomarker Activity (AID 2283062); settings: primary human foreskin fibroblasts; actives raise or lower the signal
Method in brief: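 TIMP-1 measured by ELISA 24 h after chemical dosing of primary human skin fibroblasts, with gain or loss fitted relative to DMSO. Parallel SRB staining (560 nm) monitored overt cytotoxicity.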

[10] = read-out: Monokine induced gamma interferon (MIG), CXCL9 (gene 4283); assay: BSK_hDFCGF_MIG: BioMAP Diversity Plus: hDFCGF Assay for Monokine induced gamma interferon (MIG) Biomarker Activity (AID 2283063); settings: primary human foreskin fibroblasts; actives raise or lower the signal
Method in brief: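 Human primary foreskin fibroblasts in the hDFCGF system, exposed to test chemical for 24 h; MIG measured by ELISA. Bidirectional curve fitting against DMSO negative control as activity baseline.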

Row | Compound | outcome [1] | outcome [2] | outcome [3] | outcome [4] | outcome [5] | AC50 [6] | outcome [7] | outcome [8] | outcome [9] | outcome [10] | AC50 [3] | AC50 [7] | outcome [6] | AC50 [1] | AC50 [2] | AC50 [4] | AC50 [5] | AC50 [8] | AC50 [9] | AC50 [10]
1 | Cc1cccc(N)c1 | inactive | inactive | inactive | inactive | inactive | 0.148 µM (active) | inactive | inactive | inactive | inactive | – | – | – | – | – | – | – | – | – | –
2 | O=P(Oc1ccccc1)(Oc1ccccc1)Oc1ccccc1 | inactive | inactive | – | inactive | inactive | 14.2 µM (active) | – | inactive | inactive | inactive | 8.45 µM (active) | 10.9 µM (active) | – | – | – | – | – | – | – | –
3 | O=P1(N(CCCl)CCCl)NCCCO1 (stereo not given) | inactive | inactive | inactive | inactive | inactive | – | inactive | inactive | inactive | inactive | – | – | inactive | – | – | – | – | – | – | –
4 | CC(C)(C)c1ccc(O)cc1 | inactive | inactive | inactive | inactive | inactive | – | inactive | inactive | inactive | inactive | – | – | inactive | – | – | – | – | – | – | –
5 | CCOc1ccc(C(C)(C)COCc2cccc(Oc3ccccc3)c2)cc1 | inactive | inactive | inactive | inactive | inactive | – | – | inactive | inactive | inactive | – | 2.26 µM (active) | inactive | – | – | – | – | – | – | –
6 | CCOP(=S)(S)OCC | inactive | inactive | inactive | inactive | inactive | 12.6 µM (active) | inactive | inactive | inactive | inactive | – | – | – | – | – | – | – | – | – | –
7 | O=C(O)C=CC(F)(C(F)(F)F)C(F)(F)F | inactive | inactive | inactive | inactive | inactive | – | inactive | inactive | inactive | inactive | – | – | inactive | – | – | – | – | – | – | –
8 | Nc1ccc([N+](=O)[O-])cc1Cl | – | inactive | inactive | inactive | inactive | – | inactive | inactive | inactive | inactive | – | – | inactive | 0.0567 µM (active) | – | – | – | – | – | –
9 | O=P(OCC(Br)CBr)(OCC(Br)CBr)OCC(Br)CBr (stereo not given) | inactive | inactive | inactive | inactive | inactive | – | inactive | inactive | inactive | inactive | – | – | inactive | – | – | – | – | – | – | –
10 | O=C(O)C1C(C(=O)O)C2(Cl)C(Cl)=C(Cl)C1(Cl)C2(Cl)Cl (stereo not given) | inactive | inactive | inactive | inactive | inactive | – | inactive | inactive | inactive | inactive | – | – | inactive | – | – | – | – | – | – | –
11 | CCCCC(CC)COC(=O)c1c(Br)c(Br)c(Br)c(Br)c1C(=O)OCC(CC)CCCC (stereo not given) | inactive | inactive | inactive | inactive | inactive | – | inactive | inactive | inactive | inactive | – | – | inactive | – | – | – | – | – | – | –
12 | O=C(O)C(F)(OC(F)(F)C(F)(F)C(F)(F)F)C(F)(F)F (stereo not given) | inactive | inactive | inactive | inactive | inactive | – | inactive | inactive | inactive | inactive | – | – | inactive | – | – | – | – | – | – | –
13 | CN(C)C(=O)Cl | inactive | inactive | inactive | inactive | inactive | – | inactive | inactive | inactive | inactive | – | – | inactive | – | – | – | – | – | – | –
14 | ClC(Cl)=C(c1ccc(Cl)cc1)c1ccccc1Cl | – | – | – | – | – | 0.742 µM (active) | – | – | – | – | 2.45 µM (active) | 2.86 µM (active) | – | 32.6 µM (active) | 20 µM (active) | 4.82 µM (active) | 4.15 µM (active) | 3.51 µM (active) | 3.94 µM (active) | 4.45 µM (active)
15 | C=CC(=O)OCC(CC)(COC(=O)C=C)COC(=O)C=C | – | – | – | – | – | 0.795 µM (active) | – | – | – | – | 1.03 µM (active) | 2.11 µM (active) | – | 1.97 µM (active) | 1.65 µM (active) | 1.59 µM (active) | 3.17 µM (active) | 1.32 µM (active) | 1.11 µM (active) | 1.4 µM (active)
16 | CCCCOCCOP(=O)(OCCOCCCC)OCCOCCCC | inactive | – | – | inactive | inactive | – | inactive | inactive | inactive | inactive | 0.016 µM (active) | – | inactive | – | 0.016 µM (active) | – | – | – | – | –
17 | CCCCC(CC)COP(=O)(Oc1ccccc1)Oc1ccccc1 (stereo not given) | inactive | inactive | – | inactive | – | 6.04 µM (active) | – | – | – | – | 2.39 µM (active) | 6.1 µM (active) | – | – | – | – | 11.9 µM (active) | 4.47 µM (active) | 5.46 µM (active) | 11 µM (active)
18 | O=C(O)C(Cl)Cl | inactive | inactive | inactive | inactive | inactive | – | inactive | inactive | inactive | inactive | – | – | inactive | – | – | – | – | – | – | –
19 | CC(O)C(F)(F)C(F)(F)F (stereo not given) | inactive | inactive | inactive | inactive | inactive | – | inactive | inactive | inactive | inactive | – | – | inactive | – | – | – | – | – | – | –
20 | N#Cc1cc([N+](=O)[O-])ccc1N | inactive | inactive | inactive | inactive | inactive | – | inactive | inactive | inactive | inactive | – | – | inactive | – | – | – | – | – | – | –
21 | CCCCN(CCCC)SN(C)C(=O)Oc1cccc2c1OC(C)(C)C2 | inactive | – | – | inactive | – | 6.34 µM (active) | – | – | – | – | 5.49 µM (active) | 7.15 µM (active) | – | – | 13.4 µM (active) | – | 16.2 µM (active) | 9.64 µM (active) | 12.4 µM (active) | 13.2 µM (active)
